From PubChem
A3G deaminase – blocks human APOBEC3G single-stranded DNA deamination. recombinant A3G, ssDNA deamination FAM/TAMRA fluorescence. 0.28% of 330,000 active. inhibition, % at 20 µM. Q9HC16;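 active = inhibition of at least 40% at 20 µM, with no more than 30% in the related APOBEC3A deaminase screen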
A3A deaminase – blocks human APOBEC3A ssDNA deamination. inhibition, % at 20 µM. P31941. recombinant A3A, FAM/TAMRA ssDNA deamination fluorescence. 0.41% of 330,000 active;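 active = at least 40% inhibition at 20 µM here, with at most 30% in a related deaminase screen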
Target sequence (P31941 whole entry, looked up): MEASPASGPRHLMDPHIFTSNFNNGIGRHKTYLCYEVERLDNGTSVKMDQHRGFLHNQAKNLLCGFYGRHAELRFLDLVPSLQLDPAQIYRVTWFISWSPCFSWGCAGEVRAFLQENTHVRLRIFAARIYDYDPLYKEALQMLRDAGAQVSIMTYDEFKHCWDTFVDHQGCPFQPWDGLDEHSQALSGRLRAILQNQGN
Wnt act – activates Wnt/beta-catenin signaling in a reporter cell assay; activator, plate reader; activation, % at 9.35 µM; 1.2% of 300,000 active; AID 743398; in the data active = activation above about 30%, passing the limit was not always enough; inconclusive = no clear call, values can overlap the other calls
PHOSPHO1 inh – PHOSPHO1 (human) inhibition; Q8TCT1; inhibition, % at 13.3 µM; recombinant PHOSPHO1, absorbance phosphatase assay; 1.1% of 290,000 active; AID 1565; in the data active = inhibition above about 60%
Target sequence (Q8TCT1 whole entry, looked up): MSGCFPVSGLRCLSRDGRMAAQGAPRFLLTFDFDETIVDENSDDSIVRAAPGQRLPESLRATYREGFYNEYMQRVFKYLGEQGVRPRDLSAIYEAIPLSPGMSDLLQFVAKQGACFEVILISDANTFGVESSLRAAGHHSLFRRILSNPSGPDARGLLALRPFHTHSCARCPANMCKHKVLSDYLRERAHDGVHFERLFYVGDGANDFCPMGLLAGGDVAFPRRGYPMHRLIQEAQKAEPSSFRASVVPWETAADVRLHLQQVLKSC
esBAF inh – inhibitors of esBAF chromatin remodeling in mouse ES cells; reporter increase, % at 12.5 µM; 2% of 350,000 active; Bmi1-luciferase knock-in reporter, 24 h; 100% = twice the neutral-well signal; in the data active = activation above about 40%; inconclusive = no clear call, values can overlap the other calls;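 also: a rise in the Bmi1 reporter signal indicates esBAF inhibition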
MITF TRPM1 HTS – increases MITF-driven TRPM1 promoter luciferase signal; SK-MEL-5 TRPM1-promoter luciferase, 24 h; % of positive control, neutral wells = 0; activation, % at 12.5 µM; 0.75% of 300,000 active;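 active = mean activation of at least 80% with every replicate also reaching 80%; inconclusive = mean reaches 80% but some replicate falls short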
A number is an active result; i = inactive; ? = inconclusive; nt = no result shown. Compounds with a hit are over-represented: about 3.6% of the library has one in this group of screens.

SMILES	A3G deaminase	A3A deaminase	Wnt act	PHOSPHO1 inh	esBAF inh	MITF TRPM1 HTS
O=C(C[C@@H]1C[C@H]2c3cc(NC(=O)NC4CCCC4)ccc3O[C@H]2[C@@H](CO)O1)NCc1cccc(F)c1	nt	nt	nt	nt	i	nt
O=C(NCCc1ccccc1)[C@H]1[C@H](CO)[C@H]2Cn3c(ccc(-c4ccccc4)c3=O)[C@@H]1N2	nt	nt	nt	nt	i	nt
Nc1ccc(CSc2ccc(Cl)cc2)c(Cl)c1	nt	nt	57	nt	103	135
CC(=O)N(C)C[C@H]1Oc2cc(-c3ccc(F)cc3)ccc2S(=O)(=O)N([C@H](C)CO)C[C@H]1C	nt	nt	nt	nt	i	nt
CN(C)c1ccc(C(=O)OCC(=O)N2CCCCCC2)cc1	i	i	i	i	47	i
Cc1cc(-c2nnc(CCC(=O)N(CC3CC3)CC3CCCO3)o2)no1 (stereo not drawn)	i	i	i	i	nt	i
Cc1cc(-c2ccccc2)nc(N/N=C/c2ccccc2F)n1	i	i	i	i	56	nt
C[C@@H]1CCCCO[C@H](CN(C)S(=O)(=O)c2ccccc2)[C@H](C)CN([C@H](C)CO)C(=O)c2cc(NC(=O)Cc3ccccc3)ccc2O1	nt	nt	nt	nt	i	nt
COc1ccc(/C(N)=N/OC(=O)c2ccc(C)c([N+](=O)[O-])c2)cc1	i	i	nt	i	70	i
C[C@H]1CCCCO[C@H](CN(C)C(=O)Nc2cccc3ccccc23)[C@@H](C)CN([C@@H](C)CO)C(=O)c2cc(NC(=O)CCC(F)(F)F)ccc2O1	nt	nt	nt	nt	i	nt
CCCN1CCC(=O)N(CCSc2ccccc2)CC1	i	i	i	i	i	i
COc1cccc(CN2CCNC(=O)C2CC(=O)N(C)C2CCOCC2)c1OC (stereo not drawn)	i	i	i	66	i	i
CCC(=O)Nc1ccc2c(c1)OC[C@H](C)N(C(=O)NC(C)C)C[C@H](C)[C@H](OC)CN(C)C2=O	nt	nt	nt	nt	i	nt
CCOC(=O)c1sc(Nc2nc3ccc(OC)cc3s2)cc1C	i	i	nt	i	nt	i
COC(=O)N1C(=O)[C@](c2ccc(OC)cc2)(C(C)C)N1C(=O)OC	i	i	i	i	i	i
COc1ccc(NC(=S)N2CCN(S(=O)(=O)c3ccc(F)cc3)CC2)cc1	i	i	i	66	i	i
CN(c1ccc(O)cc1)c1nc(-c2cccs2)cs1	i	i	i	i	nt	i
CCOc1ccc2nc(NC(=O)C3CCN(C(=O)c4ccco4)CC3)sc2c1	i	i	i	i	65.3	i
CCCOc1ccc(C(=O)Nc2ccc(C)cc2[N+](=O)[O-])cc1	i	i	nt	i	i	i
CCCc1cn(CC[C@@H]2CC[C@H](NC(=O)C3CCOCC3)[C@H](CO)O2)nn1	nt	nt	nt	nt	i	nt
COc1ccccc1CN1CC(C(=O)N(C)CCc2ccccn2)CCC1=O (stereo not drawn)	nt	nt	i	nt	i	nt
O=C1/C(=C\c2ccco2)CCC/C1=C\c1ccco1	i	87.4	nt	i	76.9	i
C[C@@H]1CCCCO[C@H](CN(C)S(C)(=O)=O)[C@@H](C)CN([C@@H](C)CO)C(=O)c2cc(NC(=O)Nc3ccccc3)ccc2O1	nt	nt	nt	nt	i	nt
O=C(Nc1ccc2c(c1)[C@H]1C[C@@H](CC(=O)N3CCCCC3)O[C@H](CO)[C@H]1O2)C1CCC1	nt	nt	nt	nt	i	nt
CO[C@H]1CN(C)C(=O)c2cc(NC(=O)Nc3ccccc3F)ccc2OC[C@@H](C)N(C(C)=O)C[C@@H]1C	nt	nt	nt	nt	i	nt
SMILES	A3G deaminase	A3A deaminase	Wnt act	PHOSPHO1 inh	esBAF inh	MITF TRPM1 HTS
c1ccc(Cn2c(-c3ccco3)nc3nc4ccccc4nc32)cc1	i	i	38	i	nt	90
CC(C)C#Cc1cnc2c(c1)C(=O)N([C@@H](C)CO)C[C@@H](C)[C@H](CN(C)C(=O)c1cccc(F)c1)O2	nt	nt	nt	nt	i	nt
CC(=O)c1c(C)[nH]c(C(=O)OCc2cccc(Cl)c2)c1C	i	i	i	i	46	i
CO[C@H]1CN(C)C(=O)c2ccc(NS(C)(=O)=O)cc2OC[C@H](C)N(CC2CCCCC2)C[C@H]1C	nt	nt	nt	nt	i	nt
COc1ccc(/C(N)=N/OC(=O)c2ccco2)cc1	i	i	i	i	i	i
Cc1ccc(NC(=O)c2cc(-c3cccs3)on2)cc1	i	i	56	i	i	nt
O=C(/C=C/c1cccs1)c1ccc(N2CCOCC2)cc1	i	i	i	i	52	i
CCOC(=O)C1(C)C=C(Nc2ccc(OC)cc2)C(=O)N1c1ccc(OC)cc1 (stereo not drawn)	i	i	nt	i	nt	i
Cc1ccc(CN2CCN(C(=O)c3ccncc3)CC2)cc1	i	i	i	68.4	i	i
COc1ccc2c(C)cc(=S)[nH]c2c1	i	i	i	i	i	i
CCCCCn1c(-c2ccco2)nc2nc3ccccc3nc21	i	i	nt	i	i	i
COc1cccc(C=Nc2ccccc2C(=O)Nc2nccs2)c1OC	i	i	i	i	i	nt
CC(=O)Nc1nc(-c2cccc3ccccc23)cs1	i	i	i	i	i	nt
O=C(Nc1ccc(OC(=O)c2ccco2)cc1)c1ccco1	i	i	i	i	i	nt
CCCn1nnc(NC(=O)c2ccc3ccccc3c2)n1	i	i	i	i	nt	122
O=C(/C=C/c1cccc(F)c1)c1ccc(N2CCOCC2)cc1	i	i	i	i	i	i
CCOC(=O)c1c(S(=O)(=O)N2CCCC(C(=O)Nc3ccc(C)cn3)C2)c(C)n(C)c1C (stereo not drawn)	i	i	i	64	i	i
O=C(/C=C/c1ccccc1)c1c[nH]c2ccccc12	i	i	46	i	i	i
CC1(C)CC(NC(=O)C2CCC(=O)N(Cc3ccccc3F)C2)CC(C)(C)C1 (stereo not drawn)	i	i	i	nt	47	i
N/C(=N\OC(=O)/C=C/c1ccccc1)c1ccncc1	i	i	i	i	45.2	i
c1ccn(-c2ccc(-c3ccn[nH]3)cc2)c1	i	i	i	i	nt	93
O=C(OCC(=O)N1CCOCC1)c1ccc2ccccc2c1O	i	i	42	nt	?	i
O=C(c1ccc2c(c1)OCO2)N1CCc2ccccc2C1	i	i	i	i	45	i
